According to PubChem BioAssay (NCATS):
Inconclusive results are not listed. The source made the active and inactive calls. Calls come from the whole dose curve; as a rule, active = well fitted curve in the direction sought with a large enough effect; inconclusive = small, poorly fitted or top-dose-only effect, or another doubt; inactive = no such curve, though single readings can be large; an effect the other way counts as inactive or inconclusive.

Experiments:
[1] = molecular target: Glutaminase kidney isoform, mitochondrial (Homo sapiens) (UniProt O94925); assay: qHTS for Inhibitors of Glutaminase (GLS): LOPAC Validation (AID 624146); note: nearly all actives have a fitted effect of over 60% in size; note: potency is the fitted concentration of half-maximal effect
Procedure, shortened: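 hKGA in 45 mM KH2PO4 (pH 8.2), 0.02% Tween-20 with compound, then 1mM L-Glutamine (stock as added) plus glutamate oxidase/HRP/Amplex red coupling mix. Fluorescence read initially and after 30 min at RT; signal change reflects glutamate formation.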

[2] = qHTS of Trypanosoma Brucei Inhibitors: LOPAC Validation (AID 624147)
Procedure, shortened: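 Luminescence from Kinase-Glo Plus, added after a 45-minute room-temperature reaction, served as the end-point read-out. The enzyme and substrate were preincubated with compound before ADP (130 uM final) initiated turnover. Concentration-effect curves came from normalized qHTS data.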

[3] = molecular target: Glucagon-like peptide 1 receptor (Homo sapiens) (UniProt P43220); assay: qHTS of GLP-1 Receptor Agonists: LOPAC Validation (AID 624148);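 note: luminescence from a luciferase reporter switched on by cAMP; higher luminescence signal means agonism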
Procedure, shortened: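 Agonism scored as increased luciferase luminescence driven by cAMP in HEK293 clones carrying GLP-1R. Cells settled 12 hours, received compound for 4-6 hr at 37 deg C, 5% CO2, and were read after 12 min detection reagent at RT.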

[4] = qHTS of Nrf2 Activators: LOPAC Validation (AID 624149)
Procedure, shortened: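 Luciferase signal from ARE activation, read with Steady-Glo after 30 min at room temperature. Compounds were pin-transferred onto AREc32_Fluc cells (1000/well, OPTI-MEM/5% FBS, seeded overnight) and left 24 hr at 37 deg C.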

[5] = HTS Assay for Allosteric Antagonists of the Human D2 Dopamine Receptor: Hit Validation in HTRF (AID 624455);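 note: stable D1 dopamine receptor cell line scored for blocking the D1 response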
Procedure, shortened: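 Inhibition of the D1-mediated response was measured by HTRF. Cells used were a line stably expressing the D1 dopamine receptor.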

Measured: Potency

Sequence of Glutaminase kidney isoform, mitochondrial (Homo sapiens) (O94925 whole entry, looked up, canonical isoform): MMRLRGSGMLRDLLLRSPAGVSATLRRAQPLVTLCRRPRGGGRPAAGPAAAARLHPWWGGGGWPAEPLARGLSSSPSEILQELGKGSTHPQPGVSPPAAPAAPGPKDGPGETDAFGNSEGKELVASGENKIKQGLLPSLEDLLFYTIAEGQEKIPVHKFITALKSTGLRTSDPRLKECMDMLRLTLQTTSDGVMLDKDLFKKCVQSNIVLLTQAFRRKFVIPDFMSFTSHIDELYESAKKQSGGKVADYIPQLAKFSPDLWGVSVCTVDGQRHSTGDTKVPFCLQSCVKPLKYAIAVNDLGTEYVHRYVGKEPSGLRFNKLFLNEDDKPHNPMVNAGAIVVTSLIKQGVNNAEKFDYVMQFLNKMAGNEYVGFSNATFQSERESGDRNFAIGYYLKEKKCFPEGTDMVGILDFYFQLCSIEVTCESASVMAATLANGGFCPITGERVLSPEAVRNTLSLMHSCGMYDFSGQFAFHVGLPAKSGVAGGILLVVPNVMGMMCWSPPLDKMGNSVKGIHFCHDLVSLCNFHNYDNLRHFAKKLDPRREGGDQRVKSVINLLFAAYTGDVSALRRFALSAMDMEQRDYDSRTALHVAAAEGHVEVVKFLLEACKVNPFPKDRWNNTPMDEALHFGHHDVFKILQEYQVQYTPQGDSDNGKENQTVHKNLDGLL
Sequence of Glucagon-like peptide 1 receptor (Homo sapiens) (P43220 whole entry, looked up): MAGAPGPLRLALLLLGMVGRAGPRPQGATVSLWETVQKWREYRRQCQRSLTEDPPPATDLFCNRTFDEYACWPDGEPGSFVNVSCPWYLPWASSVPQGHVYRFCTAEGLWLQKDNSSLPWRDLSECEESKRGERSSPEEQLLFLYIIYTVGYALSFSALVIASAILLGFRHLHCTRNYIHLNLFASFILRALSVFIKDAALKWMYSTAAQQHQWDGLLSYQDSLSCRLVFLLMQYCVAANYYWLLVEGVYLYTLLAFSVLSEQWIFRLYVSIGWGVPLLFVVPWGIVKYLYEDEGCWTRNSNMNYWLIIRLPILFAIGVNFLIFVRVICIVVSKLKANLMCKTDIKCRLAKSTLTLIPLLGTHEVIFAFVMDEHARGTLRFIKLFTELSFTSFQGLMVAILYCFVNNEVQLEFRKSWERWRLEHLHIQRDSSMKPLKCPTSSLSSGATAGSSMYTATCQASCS

COc1ccc2c(c1)CCC1C2CC[C@@]2(C)C1CC[C@@H]2NCCCCCCN1C(=O)CCC1=O (some centres not stated)
inactive: all assays above

OC[C@H]1O[C@@H](n2cnc3c(NC4CCCC4)ncnc32)[C@H](O)[C@@H]1O
inactive: all assays above

CCCCC#Cc1nc(NC)c2ncn([C@@H]3O[C@H](CO)[C@@H](O)[C@H]3O)c2n1
inactive: all assays above

N#C/C(=C\c1ccc(O)c(O)c1)C(=O)NCc1ccccc1
active: [1] 562 nM
inactive: all other assays above

CC1(C)CCC=[N+]1[O-]
inactive: all assays above

Cc1cc(NC2CCCCC2)nc(-n2nc(C)cc2C)n1
not listed: [4]
inactive: all other assays above

O=C(c1ccc(Cl)cc1)N1CCN(c2ccc([N+](=O)[O-])c3ncccc23)CC1
not listed: [4]
inactive: all other assays above

Nc1nc(Cl)nc2c1ncn2[C@@H]1O[C@H](COP(=O)(O)OP(=O)(O)OP(=O)(O)O)[C@@H](O)[C@H]1O
inactive: [1] | [2] | [4]

O=[N+]([O-])c1ccc2c(c1)S(=O)(=O)C=C2
not listed: [4]
inactive: all other assays above

CCCN(CC1CC1)c1nc(C)nc(Nc2c(Cl)cc(Cl)cc2Cl)c1Cl
not listed: [3]
inactive: all other assays above

Clc1ccc(N2CCN(Cc3c[nH]c4ncccc34)CC2)cc1
not listed: [3]
inactive: all other assays above

CCc1c(C(=O)NCCc2ccc(N3CCCCC3)cc2)[nH]c2ccc(Cl)cc12
inactive: all assays above

Fc1cccc(/C=N/N=C/c2cccc(F)c2)c1
not listed: [4]
inactive: all other assays above
